“And” between values parts separate entries of the source, which are not always exact repeats. Identical values can stand only once. Records with an inconclusive call do not appear. The source holds several records for some structures; these can differ, active in one and inactive in another. The source made the active and inactive calls. Calls follow the shape of the dose curve; as a rule, active = well fitted curve in the direction sought with a large enough effect; inconclusive = small, poorly fitted or top-dose-only effect, or another doubt; inactive = no such curve, though single readings can be large; an effect the other way counts as inactive or inconclusive.
Experiments:
[1] = system: HEK293; test: Cytotoxic Profiling of Annotated Libraries Using Quantitative High-Throughput Screening (AID 1296008); details: Five cell lines viability, CellTiter-Glo ATP luminescence, 48-72 h; max response: hits give low values; also: nearly all actives have a fitted effect of over 60% in size; also: potency is read from the fitted curve at half-maximal effect
How it was run: (§1)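 Compounds were pin-transferred onto cells and incubated 48 or 72 hr at 37 degree Celsius, 95% humidity. CellTiter-Glo was added, plates sat 10 min at room temperature, then ATP-coupled luminescence was imaged as the viability read-out.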

[2] = system: HaCat; test: as above; details: Five cell lines viability, CellTiter-Glo ATP luminescence, 48-72 h; max response: hits give low values
How it was run: as §1

[3] = system: KB-3-1; test: as above; details: Five cell lines viability, CellTiter-Glo ATP luminescence, 48-72 h; max response: hits give low values
How it was run: as §1

[4] = system: NIH3T3; test: as above; details: Five cell lines viability, CellTiter-Glo ATP luminescence, 48-72 h; max response: hits give low values
How it was run: as §1

[5] = system: HACAT; test: qHTS assay to identify novel small-molecules to repurpose for Merkel cell carcinoma treatment (AID 1296009); details: MCC and control cell lines, CellTiter-Glo viability, 72 h; at 44.8 µM (top of the series) unless noted; also: nearly all actives have a fitted effect of over 60% in size; also: potency is read from the fitted curve at half-maximal effect
How it was run: (§2)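 Cells exposed to NPC (8-point) and MIPE (11-point) compound dilutions for 72 hr at 37 degree celsius; viability read by CellTiter-Glo luminescence, normalized to no-cell and DMSO in-plate controls.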

[6] = system: MCC-13; test: as above; details: MCC and control cell lines, CellTiter-Glo viability, 72 h; series mostly up to 46 µM
How it was run: as §2

[7] = system: MCC-26; test: as above; details: MCC and control cell lines, CellTiter-Glo viability, 72 h; series mostly up to 46 µM
How it was run: as §2

[8] = system: MKL-1; test: as above; details: MCC and control cell lines, CellTiter-Glo viability, 72 h; series mostly up to 46 µM
How it was run: as §2

[9] = system: MKL-2; test: as above; details: MCC and control cell lines, CellTiter-Glo viability, 72 h; series mostly up to 46 µM
How it was run: as §2

[10] = system: NIH3T3; test: as above; details: MCC and control cell lines, CellTiter-Glo viability, 72 h; at 44.8 µM (top of the series) unless noted
How it was run: as §2

[11] = system: UISO; test: as above; details: MCC and control cell lines, CellTiter-Glo viability, 72 h; series mostly up to 46 µM
How it was run: as §2

[12] = system: WaGa; test: as above; details: MCC and control cell lines, CellTiter-Glo viability, 72 h; series mostly up to 46 µM
How it was run: as §2

[13] = system: C33A; test: Primary qHTS to identify gynecologic anti-cancer compounds using libraries of approved drugs and bioactive compounds (AID 1345084); details: Gynecologic cancer cell panel viability, ATPlite luminescence, 48 h; series mostly up to 57.5 µM; also: nearly all actives have a fitted effect of over 55% in size
How it was run: (§3)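 Measured: luminescence after ATPlite addition (15 min, RT). Exposure: 48 h, 37 C, 5% CO2.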

[14] = system: HEK293T; test: qHTS assay to identify novel small-molecules to repurpose for Merkel cell carcinoma treatment (AID 1296009); details: MCC and control cell lines, CellTiter-Glo viability, 72 h; at 44.8 µM (top of the series); also: nearly all actives have a fitted effect of over 60% in size; also: potency is read from the fitted curve at half-maximal effect
How it was run: as §2

[15] = system: CAOV3; test: Primary qHTS to identify gynecologic anti-cancer compounds using libraries of approved drugs and bioactive compounds (AID 1345084); details: Gynecologic cancer cell panel viability, ATPlite luminescence, 48 h; series mostly up to 57.5 µM; also: nearly all actives have a fitted effect of over 55% in size
How it was run: as §3

[16] = system: CASKI; test: as above; details: Gynecologic cancer cell panel viability, ATPlite luminescence, 48 h; series mostly up to 57.5 µM
How it was run: as §3

[17] = system: Es-2; test: as above; details: Gynecologic cancer cell panel viability, ATPlite luminescence, 48 h; series mostly up to 57.5 µM
How it was run: as §3

[18] = system: HeLa; test: as above; details: Gynecologic cancer cell panel viability, ATPlite luminescence, 48 h; series mostly up to 57.5 µM
How it was run: as §3

[19] = system: Hek293T; test: as above; details: Gynecologic cancer cell panel viability, ATPlite luminescence, 48 h, control line for the selectivity index; series mostly up to 57.5 µM
How it was run: as §3

[20] = system: JEG-3; test: as above; details: Gynecologic cancer cell panel viability, ATPlite luminescence, 48 h; series mostly up to 57.5 µM
How it was run: as §3
% is scaled to controls: 0 for no effect and ±100 for the full control effect.

O=C(O)c1ccccc1C(=O)Nc1ccc(-c2ccccc2)cc1
inactive: max response [1] -10.6% | outcome [2] | max response [3] 9.98% | outcome [3] | outcome [4] | outcome [5] | Potency [6] | Potency [7] | Potency [8] | Potency [9] | outcome [10] | Potency [11] | Potency [12] | Potency [13]

COc1cc2ncnc(-n3nc(-c4ccccn4)nc3N)c2cc1OC
active: Potency [2] 3.17 µM
inactive: outcome [1] | outcome [2] | outcome [3] | outcome [5] | outcome [14] | Potency [6] | Potency [7] | Potency [8] | Potency [9] | Potency [12] | Potency [13] | Potency [15] | Potency [16] | Potency [17] | Potency [18] | Potency [19] | Potency [20]

CS(=O)c1ccc(-c2nc(-c3ccc(F)cc3)c(-c3ccncc3)[nH]2)cc1 (centres undefined)
active: Potency [1] 8.55 µM
inactive: outcome [1] | max response [2] 2.48% | outcome [3] | max response [4] 3.16% and 3.83% | outcome [14] | Potency [6] | Potency [7] | Potency [8] | Potency [9] | Potency [11] | Potency [13] | Potency [15] | Potency [16] | Potency [17] | Potency [18] | Potency [19] | Potency [20]

CCN(CC)CCNC(=O)c1ccc(N)cc1
inactive: outcome [1] | max response [2] 0.0096% | outcome [2] inactive; activator | max response [3] -16.7% | outcome [3] | outcome [4] | outcome [5] inactive; activator | outcome [14] | Potency [6] | Potency [7] | Potency [8] | Potency [9] | outcome [10] | Potency [11] | Potency [12] | Potency [13] | Potency [16] | Potency [17] | Potency [18] | Potency [19] | Potency [20]

Clc1ccc(Cn2c(CN3CCCC3)nc3ccccc32)cc1
inactive: max response [1] -18% | max response [2] -16.9% | outcome [2] | max response [3] 4.33% and 5.03% | outcome [5] inactive [at 17.4 µM] | Potency [6] | Potency [7] | Potency [8] | Potency [12] | Potency [13] | Potency [15] | Potency [16] | Potency [17] | Potency [18] | Potency [19] | Potency [20]

CCOC(=O)C1=C(N)Oc2ccc(Br)cc2C1C(C#N)C(=O)OCC (centres undefined)
inactive: max response [1] -11.5% and -3.28% | outcome [1] | max response [2] -16.4% | outcome [2] | max response [3] -1.43% | outcome [3] | max response [4] 0.0498% and 4.88% | outcome [4] | outcome [5] | outcome [14] | Potency [6] | Potency [7] | Potency [8] | Potency [9] | outcome [10] | Potency [11] | Potency [12] | Potency [13] | Potency [16] | Potency [17] | Potency [18] | Potency [19] | Potency [20]

CC(=O)CCCCn1c(=O)c2c(ncn2C)n(C)c1=O
inactive: max response [1] -3.31% | outcome [1] | max response [2] -9.06% | outcome [2] | max response [3] -13.9% | outcome [3] | max response [4] 4.69% and 0.479% | outcome [5] | outcome [14] | Potency [6] | Potency [7] | Potency [8] | Potency [9] | Potency [11] | Potency [12] | Potency [13] | Potency [15] | Potency [16] | Potency [17] | Potency [18] | Potency [19] | Potency [20]

O=C1NCC2(CCN(CCc3ccccc3)CC2)O1
inactive: outcome [1] | outcome [2] | max response [3] 9.9% | outcome [4] | outcome [5] | outcome [14] | Potency [6] | Potency [7] | Potency [8] | Potency [9] | outcome [10] | Potency [11] | Potency [12] | Potency [13] | Potency [15] | Potency [16] | Potency [17] | Potency [18] | Potency [19] | Potency [20]

O=C(O)Cc1cccc2ccccc12
inactive: max response [1] 0.788% and 3.55% | max response [2] -10.3% | outcome [2] | max response [3] 13.8% and -7.33% | max response [4] -0.562% and 0.69% | outcome [5] | Potency [6] | Potency [8] | Potency [9] | Potency [11] | Potency [12] | Potency [13] | Potency [15] | Potency [16] | Potency [17] | Potency [18] | Potency [19] | Potency [20]

COc1cc2ncnc(Nc3ccc(F)c(Cl)c3)c2cc1OCCCN1CCOCC1
active: Potency [1] 7.62 µM and 16.8 µM | Potency [2] 531 nM and 2.06 µM | Potency [9] 13.3 µM | Potency [11] 26.6 µM
inactive: max response [2] -57.3% | max response [3] -3.97% and -1.38% and 3.83% | max response [4] -12.1% and -4.13% | Potency [7] | Potency [13] | Potency [16] | Potency [17] | Potency [18] | Potency [19] | Potency [20]

COc1cc2c(cc1OC)CN(CCc1ccc(NC(=O)c3cc(OC)c(OC)cc3NC(=O)c3cnc4ccccc4c3)cc1)CC2
inactive: max response [1] -20.5% | max response [2] -17.1% | outcome [3] | Potency [6] | Potency [7] | Potency [8] | Potency [9] | Potency [11] | Potency [12]
active: Potency [1] 11.4 µM

Reference: PubChem BioAssay (NCATS)
